Source: PubChem BioAssay (NCATS)
Several values for one entry are separate records, joined by “and”; a condition that tells them apart may be missing. Identical values can stand only once. Results filed as inconclusive are left out. Entries that show only a call come without a potency. A number with no mark means an inactive call. Activity calls are given as the source filed them. Calls come from the whole dose curve; as a rule, active = well fitted inhibition curve with a large enough effect; inconclusive = small, poorly fitted or top-dose-only effect; inactive = flat fitted curve, though single readings scatter.

Tests used:
[1] = test system: PAD; assay: qHTS profiling for inhibitors of Plasmodium falciparum proliferation (AID 504749); conditions: P. falciparum in erythrocytes, SYBR Green DNA, 72 h; series mostly up to 28.7 µM
Method in brief: (§1)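 Three-day growth assay of blood-stage parasites in erythrocytes (0.3% parasitemia, 2.5% hematocrit) at 37 C, 5% CO2, quantified by SYBR Green DNA staining after overnight detergent lysis.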

[2] = test system: PC15; assay: as above; conditions: P. falciparum in erythrocytes, SYBR Green DNA, 72 h; series mostly up to 28.7 µM
Method in brief: as §1

[3] = test system: PC26; assay: as above; conditions: P. falciparum in erythrocytes, SYBR Green DNA, 72 h; series mostly up to 28.7 µM
Method in brief: as §1

[4] = test system: PC49; assay: as above; conditions: P. falciparum in erythrocytes, SYBR Green DNA, 72 h; series mostly up to 28.7 µM
Method in brief: as §1

[5] = test system: SC27B; assay: as above; conditions: P. falciparum in erythrocytes, SYBR Green DNA, 72 h; series mostly up to 28.7 µM
Method in brief: as §1

[6] = test system: TAB109; assay: as above; conditions: P. falciparum in erythrocytes, SYBR Green DNA, 72 h; series mostly up to 28.7 µM
Method in brief: as §1

[7] = test system: TAB113; assay: as above; conditions: P. falciparum in erythrocytes, SYBR Green DNA, 72 h; series mostly up to 28.7 µM
Method in brief: as §1

[8] = test system: TAB165; assay: as above; conditions: P. falciparum in erythrocytes, SYBR Green DNA, 72 h; series mostly up to 28.7 µM
Method in brief: as §1

[9] = test system: W2; assay: as above; conditions: P. falciparum in erythrocytes, SYBR Green DNA, 72 h; series mostly up to 28.7 µM
Method in brief: as §1

[10] = test system: KB-3-1; assay: Cytotoxic Profiling of Annotated Libraries Using Quantitative High-Throughput Screening (AID 1296008); conditions: Five cell lines viability, CellTiter-Glo ATP luminescence, 48-72 h; max response: stronger effect = lower value; note: potency is the fitted concentration of half-maximal effect
Method in brief: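 Cytotoxicity was measured as CellTiter-Glo ATP luminescence, read after 10 min at room temperature. Compound treatment of the cells lasted 48 or 72 hr at 37 degrees Celsius in a qHTS format.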
Note: nearly all actives have a fitted effect of over 60% in size.

Compound	Potency [1]	Potency [2]	Potency [3]	Potency [4]	Potency [5]	Potency [6]	Potency [7]	Potency [8]	Potency [9]	max response [10]	Potency [10]
CC(C)CCC[C@@H](C)[C@H]1CC[C@H]2[C@@H]3CC[C@@H]4C[C@H](O)CC[C@]4(C)[C@H]3CC[C@]12C	inactive	inactive	inactive	inactive	inactive	inactive	inactive	inactive	inactive	-12.6%	–
O=P(O)(O)OC[C@H](O)CO	inactive	inactive	inactive	inactive	inactive	inactive	inactive	inactive	inactive	-16.7%	–
COc1ccc(-c2noc(CC(=O)O)c2-c2ccc(OC)cc2)cc1	inactive	inactive	inactive	inactive	inactive	inactive	inactive	inactive	inactive	2.01%	–
O=P(O)(O)O	inactive	inactive	inactive	inactive	inactive	inactive	inactive	inactive	inactive	2.99%	–
CN(C)c1ccc(C(=C2C=CC(=[N+](C)C)C=C2)c2c(O)c(S(=O)(=O)[O-])cc3cc(S(=O)(=O)O)ccc23)cc1	inactive	inactive	inactive	inactive	inactive	inactive	inactive	inactive	inactive	–	14.6 µM (active)
CN[C@@H]1[C@H](O[C@H]2[C@H](O[C@H]3[C@H](O)[C@@H](O)[C@H](N=C(N)N)[C@@H](O)[C@@H]3N=C(N)N)O[C@@H](C)[C@]2(O)C=O)O[C@@H](CO)[C@H](O)[C@H]1O	inactive	inactive	inactive	inactive	inactive	inactive	inactive	inactive	inactive	22.5%	–
COC(=O)C(CN)c1c[nH]c2ccc(OC)cc12 (stereo not given)	inactive	inactive	inactive	inactive	inactive	inactive	inactive	inactive	inactive	9.41%	–
O=C(CCCCCCCCCCCCC1CCCC1)Nc1ccc(S(=O)(=O)c2ccc(NC(=O)CCCCCCCCCCCCC3CCCC3)cc2)cc1	inactive	inactive	inactive	inactive	inactive	inactive	inactive	inactive	inactive	4.77%	–
C[Si](C)(C)O[Si](C)(C)C	inactive	inactive	inactive	inactive	inactive	inactive	inactive	inactive	inactive	-5.55%	–
C(=C\c1ccncc1)/c1ccccc1	inactive	inactive	inactive	inactive	inactive	inactive	inactive	inactive	inactive	1.91% and -0.505%	–
CC(C)c1ncc([N+](=O)[O-])n1C	inactive	inactive	inactive	inactive	inactive	inactive	inactive	inactive	inactive	-7.8%	–
CC(=O)N=c1sc(S(N)(=O)=O)nn1C	inactive	inactive	inactive	inactive	inactive	inactive	inactive	inactive	inactive	21.5%	–
CNC(=O)OCc1cccc(COC(=O)NC)n1	inactive	inactive	inactive	inactive	inactive	inactive	inactive	inactive	inactive	2.4%	–
CC1C(=O)CC2C3(C)CCC2(C(C)C(=O)O)C(=O)C13 (stereo not given)	inactive	inactive	inactive	inactive	inactive	inactive	inactive	inactive	inactive	5.4%	–
Cc1cc(-c2ccc(N=Nc3ccc4c(S(=O)(=O)O)cc(S(=O)(=O)O)c(N)c4c3O)c(C)c2)ccc1N=Nc1ccc2c(S(=O)(=O)O)cc(S(=O)(=O)O)c(N)c2c1O	inactive	inactive	inactive	inactive	inactive	inactive	inactive	inactive	inactive	–	8.2 µM (active)
CC(C)OC(=O)Nc1ccc2nc(-c3cscn3)[nH]c2c1	inactive	inactive	inactive	inactive	inactive	inactive	inactive	inactive	inactive	–	5.8 µM (active)
CN(CCO)CC(O)Cn1cnc2c1c(=O)n(C)c(=O)n2C (stereo not given) (tested in a mixture with another compound)	inactive	inactive	inactive	inactive	inactive	inactive	inactive	inactive	inactive	-4.03%	–
Cc1ccc(C(C)(C)c2ccc(C)cc2)cc1	inactive	inactive	inactive	inactive	inactive	inactive	inactive	inactive	inactive	-2.63%	–
CN1CCC(OC(=O)C(Oc2ccc(Cl)cc2)Oc2ccc(Cl)cc2)CC1	inactive	inactive	inactive	inactive	inactive	inactive	inactive	inactive	inactive	-2.63%	–
